Only some compounds are listed: those with a hit (about 2.3% of all), similar ones and a draw of the others.
M1 PAM parental – M1 PAM counterscreen hit in parental CHO-K1 cells; ATP EC20, Fluo-8 calcium fluorescence; 0% at ATP EC20, 100% at ATP max; activation, % at 3 µM; 360,000 tested, 0.02% active;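 active means activation above the run cutoff, the mean activation of all test compounds plus 3 SD, cut at about 40% in these data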;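 further: peak over basal fluorescence ratio in a 140 s read after ATP addition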
M1 ag parental – counter-screen for M1 agonists: effect in parental CHO-K1 cells. Fluo-8 calcium fluorescence; scaled to maximal ATP response, vehicle zero. activation, % at 3 µM. 360,000 tested, 0.48% active. AID 602248; in the data active means activation above about 15%;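 further: untransfected CHO-K1 host cells lacking M1 receptor as counterscreen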
M1 ag – human M1 muscarinic receptor agonism. CHO-K1 hM1, Fluo-8 calcium fluorescence, agonist mode; 0% DMSO, 100% acetylcholine EC100. P11229. activation, % at 3 µM. 360,000 tested, 0.33% active;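 active means activation above the run's mean compound activation plus 3 SD, cut at about 16% in these data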;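 further: peak over basal fluorescence ratio within a 140 s kinetic read after compound addition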
Target sequence (P11229 whole entry, looked up): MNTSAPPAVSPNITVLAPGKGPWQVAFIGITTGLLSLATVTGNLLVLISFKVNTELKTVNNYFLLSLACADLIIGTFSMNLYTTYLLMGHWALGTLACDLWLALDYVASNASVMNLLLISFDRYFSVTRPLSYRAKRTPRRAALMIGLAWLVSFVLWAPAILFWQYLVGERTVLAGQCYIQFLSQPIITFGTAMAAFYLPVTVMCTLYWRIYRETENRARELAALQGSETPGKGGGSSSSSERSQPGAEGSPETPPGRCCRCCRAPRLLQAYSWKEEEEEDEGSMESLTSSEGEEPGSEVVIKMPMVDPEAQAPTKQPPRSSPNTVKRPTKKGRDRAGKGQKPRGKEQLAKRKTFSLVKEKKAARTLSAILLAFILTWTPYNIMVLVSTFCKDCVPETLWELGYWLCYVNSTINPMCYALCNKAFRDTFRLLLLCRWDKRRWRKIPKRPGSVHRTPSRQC
CHO-K1 Ca antag – M1 antagonist counterscreen hit in parental CHO-K1 cells; ATP-induced calcium, Fluo-8 fluorescence; inhibition, % at 3 µM; 360,000 tested, 0.6% active;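 active means inhibition above a per-plate cutoff, the plate's mean sample inhibition plus 3 SD, cut at about 24% in these data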
M1 PAM – positive allosteric modulators of human M1 muscarinic receptor; AID 588819; activation, % at 3 µM; CHO-K1 hM1, Fluo-8 calcium fluorescence, ACh EC20; 0% = ACh EC20, 100% = maximal ACh; P11229; 360,000 tested, 0.088% active; in the data active means activation above about 19%, passing the limit was not always enough
M1 antag – antagonists of human M1 muscarinic receptor. CHO-K1 hM1, Fluo-8 calcium fluorescence, ACh EC80 antagonist. inhibition, % at 3 µM. 360,000 tested, 1.3% active;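 active means percent inhibition above its own plate's cutoff, namely the mean of that plate's compound wells plus 3 SD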;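 further: peak over basal fluorescence ratio during 140 s after agonist addition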
Large screens that a line does not name were inactive.

O=C(Nc1ccc(OC(F)F)c(Cl)c1)Nc1ccc2c(c1)OCO2	CHO-K1 Ca antag 27
CCn1cc(C(=O)N(C)c2ccccc2F)c2cc(OC)c(OC)cc2c1=O	none
COc1ccccc1CN1CCC(CNS(=O)(=O)c2cc(-c3onc(C)c3C)ccc2OC)CC1	M1 antag 102
CC1CCc2nc3ccc(S(=O)(=O)N4CCC(C(=O)NC(C)c5ccccc5)CC4)cc3c(C(=O)O)c2C1 (centres undefined)	none
O=C1CC2(CCN(C(=O)C(=O)c3c[nH]c4ccccc34)CC2)Oc2ccccc21	none
C/C(=N\Nc1cc(C)nc(NCc2ccccc2)n1)c1ccc([N+](=O)[O-])cc1	M1 antag 38
Cc1ccc(-n2sc3cc(F)ccc3c2=O)c(C)c1	M1 ag 18
CCNC(=O)C1CCCN(C(=O)c2ccc(OC(F)F)cc2)CC1 (centres undefined)	none
O=C(COc1ccc(Cl)cc1Cl)Nc1ccc(CN2CCCCC2)cc1	M1 antag 21
COc1cc(/C=N/n2c(=S)[nH]nc(C)c2=O)cc([N+](=O)[O-])c1O	CHO-K1 Ca antag 25
CCOc1ccc(/C=C2\CCCc3c2nc2ccccc2c3C(=O)O)cc1OC	M1 ag parental 45, M1 ag 53
O=c1cc(CN2CCN(c3ccc(Cl)c(Cl)c3)CC2)c2c(ccc3ccccc32)o1	none
O=C1CC(c2ccco2)CC(O)=C1C=NCCN1CCNCC1 (centres undefined)	M1 antag 39
COc1ccccc1N1CCN(C(=O)c2oc3c(c2C)C(=O)CC(C)(C)C3)CC1	CHO-K1 Ca antag 28.4
CCN(CC)C1CCN(Cc2c(C(=O)N3CCCCCCC3)nc3ccc(Cl)cn23)C1 (centres undefined)	M1 antag 32
Nc1c(C(=O)NCc2ccccc2)nnn1Cc1ccc(F)cc1	M1 ag 20
CC1(Oc2ccccc2)CCN(Cc2ccc(-c3ccccn3)cc2)C1 (centres undefined)	none
CC1Cc2ccccc2N1C(=O)CSc1nc2c(c(=O)n(C)c(=O)n2C)n1Cc1ccccc1 (centres undefined)	M1 antag 41
Fc1ccc(NC(=S)Nc2ccc(F)c(Cl)c2)cc1Cl	CHO-K1 Ca antag 28.2, M1 antag 23.6
COc1ccc([N+](=O)[O-])cc1NC(=O)c1cc(C)c(C)o1	CHO-K1 Ca antag 24.8
O=C1NC[C@@H](CCCCN2C[C@H](Cc3ccccc3)N(CC3CCCCC3)C(=O)C2=O)N(CC2CCCCC2)C1=O	M1 ag parental 35 (no result: M1 ag, M1 PAM, M1 antag)
O=C(N/N=C/c1cn(-c2cccs2)nc1-c1ccccc1)c1ccccc1O	CHO-K1 Ca antag 29
O=C(c1ccco1)N1CCN(C(c2ccccc2Cl)c2nnnn2Cc2cccs2)CC1 (centres undefined)	none
CCOC(=O)C1(Cc2ccccc2)CCCN(Cc2cnn(CC)c2)C1 (centres undefined)	none
COc1cccc(NC(=O)CN(C)C(=O)c2cc(-c3ccc(F)cc3)nc3ccccc23)c1	M1 antag 27
OC(COC(c1ccccc1)c1ccccc1)CN1CCN(c2ccccn2)CC1 (centres undefined)	M1 antag 42.0
CN1C(=O)/C(=C/c2ccccc2OCc2cccc(F)c2)N(C)C1=S	M1 antag 100
COc1cccc(NC(=O)C(c2ccccc2)N2CCN(CC(=O)N3CCOCC3)CC2)c1 (centres undefined)	none
CCOc1ccc(CCNC(=O)COC(=O)c2cccc(N(C)C)c2)cc1OCC	none
COCOc1ccc(-c2ncc(OC)nc2NC(=O)c2cc(C)oc2C)cc1	none
CNS(=O)(=O)c1ccc(NC(=O)C2c3ccccc3Oc3ccccc32)cc1	none
COc1nc(-c2ccccc2)ccc1-c1noc(C)n1	CHO-K1 Ca antag 28
O=C(CSc1ccc2ccccc2c1)Nc1ccc(S(=O)(=O)Nc2nccs2)cc1	none
Cc1ccc(S(=O)(=O)CC(=O)c2ccc3c(c2)OCCO3)cc1	none
CCN1C(=O)[C@@H]2Cc3c([nH]c4ccccc34)C(c3ccc(OC)cc3)N2C1=S (some centres undefined)	M1 antag 71
CCc1ccc2oc(C(=O)NC3CCS(=O)(=O)C3)cc(=O)c2c1 (centres undefined)	none
N#CC(C#N)=C1C=C2C=C(N3CCOCC3)CCC2CC1 (centres undefined)	M1 ag parental 65.5, M1 ag 124.3, M1 antag 57.8
CC1CCN(S(=O)(=O)c2ccc(NC(=O)CN3CCCC(C)C3)cc2)CC1 (centres undefined)	none
O=C(NCCn1cc(SCC(=O)N2CCOCC2)c2ccccc21)c1c(F)cccc1F	none
CC(C)n1c(CCC(=O)O)ccc1-c1ccccc1	M1 antag 22
Cc1ccc(-c2csc(N3CCC(C(N)=O)CC3)n2)cc1	none
COc1cccc(NC(=O)CSC2=NN3CCCC(=O)N=C3S2)c1	none
O=C(Nc1ccc(Cl)c(Cl)c1)Oc1ccc(NC(=O)c2ccco2)cc1	CHO-K1 Ca antag 34
Cc1ccc(NC(=O)CNc2cccc(S(=O)(=O)N3CCCCC3)c2)cc1F	none
CN(C)CC/C=C1\c2ccc(F)cc2Sc2cc(F)c(Cl)cc21	M1 antag 100
O=C(CNC1CCN(Cc2ccccc2)CC1)Nc1ccc(S(=O)(=O)N2CCCCC2)cc1	M1 antag 44
CC(C)Cn1c(N)c(C(=O)COC(=O)c2cccc(F)c2)c(=O)n(C)c1=O	none
CC1CCN(S(=O)(=O)c2ccc(NC(=O)CN3CCCC3)cc2)CC1	none
Oc1ccc(C[C@H]2CN([C@@H](Cc3ccc(O)cc3)CN3CCC[C@@H]3CN3C(=S)NC[C@@H]3Cc3ccccc3)C(=S)N2CCc2ccccc2)cc1	CHO-K1 Ca antag 34.1
COc1ccc(C(=O)/C=C/c2ccc(N(C)C)cc2)c(OC)c1	M1 ag parental 82, M1 ag 69, CHO-K1 Ca antag 45, M1 antag 53
CCCOc1ccccc1C(=O)N(Cc1cccc(Br)c1)C1CCS(=O)(=O)C1 (centres undefined)	none
CCOc1ccccc1N1CCN(CC(=O)Nc2ccnn2C2CCCC2)CC1	none
CN(C(=O)c1ccc(NC(=O)Cc2ccccc2)cc1)c1ccccc1	none
COc1ccccc1NC(=O)C1CCCN1C(=O)Nc1ccc(F)cc1 (centres undefined)	none
C/C(=N\NC(=O)c1ccccc1F)c1cccc(NC(=O)c2ccc(C)cc2)c1	none
COc1cc(/C=C(\C#N)c2nc3ccccc3o2)ccc1O	M1 ag parental 45.3, M1 ag 35.4, CHO-K1 Ca antag 30.3, M1 antag 40.4
CCCNC(=O)N1CCN(C(c2ccccc2)c2ccccc2)CC1	none
Cc1ccc(NC(=O)CSc2ncnc3ccccc23)cc1S(=O)(=O)N1CCCCCC1	CHO-K1 Ca antag 27
CCOC(=O)C1CCCN(C2CC(=O)N(c3ccc(C(C)C)cc3)C2=O)C1 (centres undefined)	M1 ag 18
O=C(OCCOc1ccc(Cl)cc1)c1cc(S(=O)(=O)N2CCCCC2)ccc1N1CCOCC1	none
O=C(NCCc1ccccc1)C(=O)NC1CCCCC1	none
Cc1cccc(C(=O)NCC(=O)NC2CCN(Cc3ccccc3)CC2)c1	none
